Laboratory results taken from PubChem BioAssay (NCATS).
Several values for one entry are separate records, joined by “and”; a condition that tells them apart may be missing. Equal entries are not always repeated. Results filed as inconclusive are left out. Where a call stands in place of a potency, no number is given. Activity calls are given as the source filed them. Calls come from the whole dose curve; as a rule, active = well fitted curve in the direction sought with a large enough effect; inconclusive = small, poorly fitted or top-dose-only effect, or another doubt; inactive = no such curve, though single readings can be large; an effect the other way counts as inactive or inconclusive.

What was measured:
[1] = target: Tyrosine-protein phosphatase non-receptor type substrate 1 (Homo sapiens) + Leukocyte surface antigen CD47 (Homo sapiens) (UniProt P78324+Q08722); assay: CD47-SIRPalpha protein protein interaction - Alpha assay qHTS validation (AID 1347059)
Chain of Tyrosine-protein phosphatase non-receptor type substrate 1 (Homo sapiens) + Leukocyte surface antigen CD47 (Homo sapiens) (P78324 whole entry, looked up): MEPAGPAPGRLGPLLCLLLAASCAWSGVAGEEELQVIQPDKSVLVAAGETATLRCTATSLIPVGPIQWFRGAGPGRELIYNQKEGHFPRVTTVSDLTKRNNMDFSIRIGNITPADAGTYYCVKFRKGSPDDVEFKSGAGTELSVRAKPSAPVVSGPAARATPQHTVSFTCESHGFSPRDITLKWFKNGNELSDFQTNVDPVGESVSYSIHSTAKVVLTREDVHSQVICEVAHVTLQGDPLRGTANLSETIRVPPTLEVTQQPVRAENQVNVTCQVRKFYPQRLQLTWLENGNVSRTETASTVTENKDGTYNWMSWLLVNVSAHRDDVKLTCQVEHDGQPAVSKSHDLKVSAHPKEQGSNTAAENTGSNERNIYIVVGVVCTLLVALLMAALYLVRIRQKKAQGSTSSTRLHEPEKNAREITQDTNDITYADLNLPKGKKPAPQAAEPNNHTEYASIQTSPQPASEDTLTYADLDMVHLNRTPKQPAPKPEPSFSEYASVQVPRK
Chain of Tyrosine-protein phosphatase non-receptor type substrate 1 (Homo sapiens) + Leukocyte surface antigen CD47 (Homo sapiens) (Q08722 whole entry, looked up): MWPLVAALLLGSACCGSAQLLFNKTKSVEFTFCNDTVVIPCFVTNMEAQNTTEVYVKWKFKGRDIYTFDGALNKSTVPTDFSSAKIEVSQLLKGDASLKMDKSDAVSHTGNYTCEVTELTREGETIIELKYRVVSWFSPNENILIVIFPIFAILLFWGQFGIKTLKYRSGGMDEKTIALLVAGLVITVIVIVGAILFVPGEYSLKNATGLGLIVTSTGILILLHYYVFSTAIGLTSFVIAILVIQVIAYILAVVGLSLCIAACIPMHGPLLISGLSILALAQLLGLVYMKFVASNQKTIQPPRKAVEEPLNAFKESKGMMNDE
How it was run: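 Binding is measured by AlphaScreen proximity: Ni-NTA acceptor beads capture His-CD47, streptavidin donor beads capture biotin-SIRPalpha. Each of three additions (SIRPalpha with compound, CD47, beads) incubates 30 min at room temperature protected from light.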

[2] = target: Parathyroid hormone/parathyroid hormone-related peptide receptor (Homo sapiens) (UniProt Q03431); assay: qHTS for PTHR1 Agonists: Optimization Screen against the NCGC LOPAC library (AID 1347079);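 note: GloSensor cAMP luminescence in HEK-293 GP2 cells expressing human PTHR1 with IBMX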; note: potency is the fitted concentration of half-maximal effect
Chain of Parathyroid hormone/parathyroid hormone-related peptide receptor (Homo sapiens) (Q03431 whole entry, looked up): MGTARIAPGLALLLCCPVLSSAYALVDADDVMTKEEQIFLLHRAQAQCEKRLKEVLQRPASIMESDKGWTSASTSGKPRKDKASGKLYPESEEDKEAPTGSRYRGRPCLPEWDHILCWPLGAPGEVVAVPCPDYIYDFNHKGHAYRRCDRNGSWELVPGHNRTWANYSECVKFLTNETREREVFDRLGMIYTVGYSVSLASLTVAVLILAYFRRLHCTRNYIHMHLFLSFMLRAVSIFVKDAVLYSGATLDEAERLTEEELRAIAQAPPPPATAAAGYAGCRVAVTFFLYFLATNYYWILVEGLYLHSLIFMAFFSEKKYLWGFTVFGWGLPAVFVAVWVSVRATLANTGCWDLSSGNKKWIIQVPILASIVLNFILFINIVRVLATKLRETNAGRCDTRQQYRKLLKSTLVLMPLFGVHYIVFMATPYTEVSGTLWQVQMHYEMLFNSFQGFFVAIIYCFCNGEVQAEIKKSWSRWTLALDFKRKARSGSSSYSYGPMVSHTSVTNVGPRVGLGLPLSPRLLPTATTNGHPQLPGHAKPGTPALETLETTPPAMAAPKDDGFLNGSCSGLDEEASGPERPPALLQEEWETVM
How it was run: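 Compounds were tested across a qHTS titration. PTHR1-expressing GP2 cells report cAMP rises via GloSensor luminescence after 1 hr compound exposure at 37C with IBMX present.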

[3] = qHTS of pediatric cancer cell lines to identify multiple opportunities for drug repurposing: Primary screen for DAOY cells (AID 1347090); note: nearly all actives have a fitted effect of over 55% in size; note: potency is the fitted concentration of half-maximal effect
How it was run: (§1)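 Cell viability, CellTiter-Glo luminescence; 500-1,000 cells/well, 8- or 11-point titration, 48 h compound exposure at 37 degrees C, 5% CO2. Controls: DMSO neutral, bortezomib 2.3 µM final as positive.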

[4] = qHTS of pediatric cancer cell lines to identify multiple opportunities for drug repurposing: Primary screen for SJ-GBM2 cells (AID 1347091); note: potency is the fitted concentration of half-maximal effect
How it was run: as §1

[5] = qHTS of pediatric cancer cell lines to identify multiple opportunities for drug repurposing: Primary screen for A673 cells (AID 1347092); note: nearly all actives have a fitted effect of over 45% in size; note: potency is the fitted concentration of half-maximal effect
How it was run: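 Cells are plated, rested 5 h, dosed by pintool, incubated 48 h, then lysed with CellTiter-Glo and read by luminescence. DMSO is the neutral control; bortezomib at 2.3 uM final is the positive control.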

[6] = qHTS of pediatric cancer cell lines to identify multiple opportunities for drug repurposing: Primary screen for SK-N-MC cells (AID 1347093); note: potency is the fitted concentration of half-maximal effect
How it was run: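 Metabolically active cells were quantified by ATP-dependent luminescence (CellTiter-Glo, 15 min at room temperature) following 48 h treatment. Cells had been plated at 500-1,000 per well and settled for 5 h beforehand.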

[7] = qHTS of pediatric cancer cell lines to identify multiple opportunities for drug repurposing: Primary screen for BT-37 cells (AID 1347094); note: potency is the fitted concentration of half-maximal effect
How it was run: (§2)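 Quantitative HTS format: each compound titrated (MIPE 11 points from 0.78 nM, NPC 8 points from 0.59 nM) onto cells plated 5 hours earlier. After 48 h at 37 degrees C, CellTiter-Glo luminescence was recorded.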

[8] = qHTS of pediatric cancer cell lines to identify multiple opportunities for drug repurposing: Primary screen for NB-EBc1 cells (AID 1347095); note: potency is the fitted concentration of half-maximal effect
How it was run: as §2

[9] = qHTS of pediatric cancer cell lines to identify multiple opportunities for drug repurposing: Primary screen for U-2 OS cells (AID 1347096); note: nearly all actives have a fitted effect of over 50% in size; note: potency is the fitted concentration of half-maximal effect
How it was run: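 Cells (500-1,000/well) rested 5 h, then received compounds for 48 h; metabolically active cells were measured by CellTiter-Glo luminescence. Final concentrations spanned up to 46 µM (MIPE, 11-point) or 0.59 nM-46 µM (NPC, 8-point) in primary screens, 11-point in follow-ups.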

[10] = qHTS of pediatric cancer cell lines to identify multiple opportunities for drug repurposing: Primary screen for TC32 cells (AID 1347089); note: nearly all actives have a fitted effect of over 60% in size
How it was run: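 Measured quantity: luminescence from CellTiter-Glo, reflecting metabolically active TC32 cells following 48 h of compound. Curves came straight from multi-point titrations, with 8 or 11 points in primary and 11 in confirmatory screening.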

Compound | Potency [1] | Potency [2] | Potency [3] | Potency [4] | Potency [5] | Potency [6] | Potency [7] | Potency [8] | Potency [9] | Potency [10] | outcome [1]
COc1ccccc1N1CCN(CC(O)COc2cccc3ccccc23)CC1 (configuration not stated) | inactive | inactive | inactive | inactive | inactive | inactive | inactive | inactive | inactive | – | –
CC1(C)O[C@H]2CC(=O)OC[C@]23[C@H]2CC[C@@]4(C)[C@H](c5ccoc5)OC(=O)[C@H]5O[C@]54[C@]2(C)C(=O)C[C@@H]13 | – | – | inactive | inactive | inactive | inactive | inactive | inactive | inactive | inactive | –
NC(=O)NO | inactive | inactive | inactive | – | – | – | – | – | inactive | – | –
O=C(c1ccc(OCCN2CCCCC2)cc1)c1c(-c2ccc(O)cc2)sc2cc(O)ccc12 | – | inactive | – | 9.44 µM (active) and 18.7 µM (active) | 10.6 µM (active) and 18.7 µM (active) | 18.8 µM (active) | – | 20900 nM (active) | inactive | inactive | –
CC1(CN2CCC(n3c(=O)[nH]c4ccccc43)CC2)OCc2ccccc2-n2cccc21 (configuration not stated) | – | – | inactive | inactive | – | 33.2 µM (active) | inactive | – | inactive | inactive | –
Cc1ccc(-c2cc(C(F)(F)F)nn2-c2ccc(S(N)(=O)=O)cc2)cc1 | inactive | – | inactive | inactive | inactive | – | – | inactive | inactive | inactive | –
CN(C)CCOC(c1ccccc1)c1ccccc1 | – | inactive | inactive | inactive | inactive | – | inactive | inactive | inactive | – | inactive
CC(C(=O)O)c1cccc(C(=O)c2ccccc2)c1 (configuration not stated) | – | inactive | inactive | inactive | – | – | inactive | inactive | inactive | inactive | –
CN(CCOc1ccc(NS(C)(=O)=O)cc1)CCc1ccc(NS(C)(=O)=O)cc1 | inactive | – | inactive | inactive | inactive | inactive | inactive | inactive | inactive | inactive | –
CN1CCN(CCCN2c3ccccc3Sc3ccc(Cl)cc32)CC1 | – | inactive | – | – | 9.35 µM (active) | 0.0418 µM (active) | 9.68 µM (active) | inactive | inactive | inactive | –
CN(C)CCCN1c2ccccc2CCc2ccc(Cl)cc21 | – | inactive | – | 23.7 µM (active) | 0.469 µM (active) | 332 nM (active) and 23.7 µM (active) | 12.2 µM (active) and 24.6 µM (active) | inactive | – | inactive | –
CC(C)NCC(O)c1ccc(O)c(O)c1 (configuration not stated) | inactive | 11.9 nM (active) | – | – | 1.18 µM (active) | 0.935 µM (active) | – | – | inactive | inactive | –
CC#C[C@]1(O)CC[C@H]2[C@@H]3CCC4=CC(=O)CCC4=C3[C@@H](c3ccc(N(C)C)cc3)C[C@@]21C | – | inactive | 469 nM (active) | 1.05 µM (active) | 26.6 µM (active) and 118 nM (active) | 0.118 µM (active) | 0.243 µM (active) | 526 nM (active) | 935 nM (active) | – | –
CS(=O)(=O)Nc1ccc([N+](=O)[O-])cc1Oc1ccccc1 | – | inactive | inactive | inactive | inactive | 23.5 µM (active) | inactive | inactive | inactive | inactive | –
